# Experimental data published in PMC4336329 (PLoS ONE, 2015).
# The campaign covered roughly 310,000 compounds. About 14,000 (4.5%) showed an effect of 50% or more. Effects have a minus sign here. The sample holds strong results, similar compounds and a random draw of the others, so the mix is not that of the screen.
# Target: human ether-à-go-go-related gene (hERG) potassium channel (human, UniProt Q12809)
# Assay: primary screen, population patch clamp on CHO cells stably expressing hERG; higher = less effect of the substance
# 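Note: peak tail current of the secondary pulse compared with the same well before compound.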
# Chain of human ether-à-go-go-related gene (hERG) potassium channel (Q12809 whole entry, looked up): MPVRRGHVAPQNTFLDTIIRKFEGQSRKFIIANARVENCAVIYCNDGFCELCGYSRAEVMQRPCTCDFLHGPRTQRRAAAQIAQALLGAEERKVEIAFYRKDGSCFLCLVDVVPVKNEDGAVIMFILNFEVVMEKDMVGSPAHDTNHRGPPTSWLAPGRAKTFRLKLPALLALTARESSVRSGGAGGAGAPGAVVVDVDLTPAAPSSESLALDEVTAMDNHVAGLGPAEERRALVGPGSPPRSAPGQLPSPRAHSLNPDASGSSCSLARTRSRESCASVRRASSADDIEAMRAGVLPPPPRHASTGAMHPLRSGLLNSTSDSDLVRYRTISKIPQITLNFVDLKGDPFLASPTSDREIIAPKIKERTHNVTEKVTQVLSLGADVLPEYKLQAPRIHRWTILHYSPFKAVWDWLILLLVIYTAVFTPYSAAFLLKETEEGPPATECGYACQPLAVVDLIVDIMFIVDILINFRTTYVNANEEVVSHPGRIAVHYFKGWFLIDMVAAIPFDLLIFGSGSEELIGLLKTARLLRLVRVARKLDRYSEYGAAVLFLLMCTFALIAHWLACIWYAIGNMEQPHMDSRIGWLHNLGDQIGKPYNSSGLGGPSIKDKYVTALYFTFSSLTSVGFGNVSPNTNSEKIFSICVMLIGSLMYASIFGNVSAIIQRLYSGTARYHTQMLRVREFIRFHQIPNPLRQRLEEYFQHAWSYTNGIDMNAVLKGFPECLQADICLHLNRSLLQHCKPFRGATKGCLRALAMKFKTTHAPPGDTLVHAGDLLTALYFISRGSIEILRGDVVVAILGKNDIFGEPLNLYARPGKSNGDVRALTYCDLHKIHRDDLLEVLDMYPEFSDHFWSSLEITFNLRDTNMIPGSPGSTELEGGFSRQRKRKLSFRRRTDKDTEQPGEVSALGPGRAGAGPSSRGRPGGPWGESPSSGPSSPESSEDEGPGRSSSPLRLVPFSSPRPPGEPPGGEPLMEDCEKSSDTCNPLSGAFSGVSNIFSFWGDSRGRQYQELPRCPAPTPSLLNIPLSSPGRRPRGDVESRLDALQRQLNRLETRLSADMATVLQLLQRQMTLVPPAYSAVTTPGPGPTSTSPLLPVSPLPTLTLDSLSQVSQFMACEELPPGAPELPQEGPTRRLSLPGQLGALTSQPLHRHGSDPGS
row,Compound,"hERG current change (%, negative = inhibition) at 10uM"
1,COc1ccc(F)cc1C(=O)C1CCCN(C(=O)CCc2ccccn2)C1 (stereo not shown),2.48%
2,O=C(NCc1cccc(C(F)(F)F)c1)C1CC2Cn3c(nc4ccccc43)C2N1Cc1ccccc1 (stereo not shown),-57.8%
3,CCCCc1ccc(-n2c(Cc3cccs3)n[nH]c2=S)cc1,-56.3%
4,CCCC(=O)Nc1ccc2nc(SCC(=O)N3CCCC3)sc2c1,2.52%
5,Cc1ccsc1C(=O)C1CCCN(Cc2cnc(N3CCCC3)s2)C1 (stereo not shown),-15.3%
6,Cc1cc(C)cc(NC(=O)CSc2nnc(-c3ccccc3C)o2)c1,3.37%
7,Cn1nc(C(=O)NC2CCCCC2)c2c1-c1ccccc1S(=O)(=O)C2,11.7%
8,Cc1ccccc1CN1C2=NCCCN2c2ccccc21.Cl,-68%
9,O=C(O)C(=O)O.O=S(=O)(c1ccc(Cl)cc1)N1CCN(Cc2ccncc2)CC1,-51.5%
10,O=C(Cn1ncc2c1-c1ccccc1OC2)N1CCN(Cc2ccccc2)CC1,-68.5%
11,CCOc1ccc(NC(=O)CN2CCN(S(=O)(=O)c3ccc(Cl)cc3)CC2)cc1,-9.26%
12,CCCc1cc(-n2ccnc2)n2c(nc3ccccc32)c1C#N,-29.7%
13,O=C(Nc1ccc(Nc2ccccc2)cc1)c1cc([N+](=O)[O-])ccc1Cl,11.2%
14,O=C(Nc1ccccc1N1CCN(c2ccccc2)CC1)c1ccccc1F,8.96%
15,N=c1c(C(=O)NCc2ccc(F)cc2)cc2c(=O)n3ccccc3nc2n1CCCN1CCOCC1,-83%
16,Cc1nnc(SC(C)C(=O)Nc2ccc(Cl)cn2)n1Cc1ccccc1 (stereo not shown),-17.3%
17,Cc1ccccc1COc1ccc(-c2nn[nH]n2)cc1,13%
18,O=C(Nc1nccs1)c1ccc(-c2ccc(Cl)cc2Cl)o1,25.5%
19,Cc1ccc(/C=N/NC(=O)Cn2cnc3ccccc32)o1,3.48%
20,Cn1cc(Cl)c(C(=O)NNC(=S)NC2CCCCC2)n1,15.4%
21,CN1CCN(NC(=O)c2cc(-c3cccc(Cl)c3)nc3ccccc23)CC1,-35.9%
22,CCOc1cccc(C2C(C(=O)c3ccc(C)o3)=C(O)C(=O)N2c2nccs2)c1 (stereo not shown),0.752%

row,Compound,"hERG current change (%, negative = inhibition) at 10uM"
1,CCn1cc([N+](=O)[O-])c(C(=O)NCc2ccc(Cl)cc2)n1,-6.18%
2,Cn1c(N2CCN(C(c3ccccc3)c3ccccc3)CC2)nc2ccccc21,-51.7%
3,O=C(Nc1ccc(Br)cn1)c1ccc2ccccc2c1,26.8%
4,COc1ccc(C2=CC(=O)N(Nc3ccccc3)C2=O)cc1,24.6%
5,CC(C)CCC(O)(CCC(C)C)C(=O)NNc1ccccc1,-0.649%
6,CN(C(=S)Nc1ccc(F)cc1)C(c1ccccc1)c1ccccc1,11.1%
7,O=C(CSc1nc2ccccc2c(=O)n1CCC(=O)N1CCCCC1)NCc1ccccc1,-70.4%
8,Cc1ccc(/C=C2\C(=O)Nc3ccccc32)o1,5.04%
9,COc1cccc(N/N=C/c2cccc(Br)c2O)c1,-11.1%
10,CCOC(=O)Nc1cccc(C(=O)O)c1,8.63%
11,CCN1CCN(c2nc3c(c(=O)[nH]c(=O)n3C)n2Cc2ccccc2)CC1,-27.7%
12,CCC1(C)Cc2ccccc2-c2nc(NCCO)n(-c3ccc(C)cc3)c(=O)c21 (stereo not shown),-25.1%
13,C=CCN(CC=C)C(=O)C1CCN(Cc2ccc(OCc3ccccc3)cc2)CC1.O=C(O)C(=O)O,-68%
14,CCn1nc(NS(=O)(=O)c2ccccc2)c2cc3cccc(C)c3nc21,6.7%
15,CCOC(=O)CN1C(=O)/C(=C/c2ccc(Cl)cc2)Oc2ccccc21,2.31%
16,Oc1ccc(-c2csc(NCc3ccco3)n2)cc1,-10.2%
17,CCOC(=O)CNC(=O)c1cnc(Nc2ccccc2OC)c2ccccc12,5.33%
18,CCOC(=O)C1(Cc2cccc(F)c2)CCN(Cc2cn(CC)nc2C)CC1,-38%
19,CN1CCN(C2=C(Cl)C(=O)N(c3ccc(Cl)c(Cl)c3)C2=O)CC1,14.1%
20,COc1ccc(S(=O)(=O)N2CCCOC2CNC(=O)C(=O)NCCCn2ccnc2)cc1 (stereo not shown),-3.17%
21,CSc1ccccc1C(=O)Nc1nc2ccccc2[nH]1,2.78%
22,Clc1ccc(C(c2ccccc2)N2CCNCC2)cc1 (stereo not shown),-22.7%

row,Compound,"hERG current change (%, negative = inhibition) at 10uM"
1,Cc1ccc(C)c(NC(=O)CN(C)C(=O)/C=C/c2ccco2)c1,15.7%
2,CC(OC(=O)c1ccc(F)c(S(=O)(=O)N2CCOCC2)c1)C(=O)NCC1CCCCC1 (stereo not shown),1.84%
3,Cc1cc(NCCCN)nc(-c2ccccc2O)n1,10%
4,Cn1c(=O)n(CCc2ccccc2)c(=O)c2c1nc1n2CCCN1c1ccccc1,-20.7%
5,COc1ccc2c(C)cc(N3CCOCC3)nc2c1,-7.7%
6,O=C(C[n+]1ccc(-c2nnc3n2CCC3)cc1)c1ccc(Cl)c(Cl)c1.[Br-],-14%
7,CCC(CC)NC(=O)c1cc(S(=O)(=O)N2CCCCC2)ccc1N1CCOCC1,-20.3%
8,CN(C)CCN(C(=O)C1=COCCO1)c1nc2ccc(Cl)cc2s1.Cl,-73.1%
9,CN=CC1=C(O)c2ccccc2C1=O,14.7%
10,NC(=O)CC(NC(=O)c1ccccc1)c1ccc(NC2CCN(Cc3ccccc3)CC2)c([N+](=O)[O-])c1 (stereo not shown),1.08%
11,CCOC(=O)c1c(C)[nH]c(C(=O)C(C)OC(=O)c2cnc(C)cn2)c1C (stereo not shown),-0.804%
12,O=C(CCC(=O)N1CCOc2ccccc21)NCCCN1CCOCC1,5.91%
13,Cc1cc(C)c2cc(CN(CCN3CCCC3)C(=O)Nc3ccc(F)cc3)c(=O)[nH]c2c1,-74.4%
14,CCN1CCN(C(CNS(=O)(=O)c2ccc(OC)c(C)c2)c2cccnc2)CC1 (stereo not shown),-70.2%
15,COc1ccc2sc(N(CCN(C)C)C(=O)/C=C/c3cccs3)nc2c1.Cl,-33.2%
16,Cc1csc(NC(=O)CSc2ccc(-c3ccccc3)nn2)n1,-66.9%
17,CCS(=O)(=O)NC(C)C(c1cccs1)N1CCN(c2ccc(F)cc2)CC1 (stereo not shown),-8.13%
18,COc1ccc(NC(=S)NN(C)C(=S)Nc2ccc(OC)cc2)cc1,26.1%
19,CC(C)(C)NC(=O)Cn1c(SCC(=O)NCc2cccs2)nc2ccccc21,6.18%
20,Cc1ccc(OCC(=O)N(Cc2nnc(-c3ccccc3Cl)o2)C2CC2)cc1C,-44.1%
21,Cc1c(Cl)cccc1NC(=S)NCc1ccco1,4.12%
22,O=C(N/N=C/c1ccc(O)cc1)c1ccc(COc2cc(Cl)ccc2Cl)o1,7.07%

row,Compound,"hERG current change (%, negative = inhibition) at 10uM"
1,Cc1cc(C)n2nc(CC(=O)NC3CCCCCC3)nc2n1,5.03%
2,Cc1ccc2c(C)c(C(=O)N3CCC(N4CCC(C(=O)NC5CC5)CC4)CC3)oc2c1,-59.1%
3,C=CCn1c(SCc2ccc(C(=O)O)cc2)nc2sc(C)c(C)c2c1=O,-4.36%
4,COc1ccccc1N=Nc1c(C)noc1C,10.6%
5,CN(C)/C=N/C(=S)Nc1cc(Cl)cc(Cl)c1,27.2%
6,O=C(Cc1ccccc1)NCCc1cnc[nH]1,17.4%
7,CCCN1CCC(=O)N([C@H](CSc2ccccc2)CC(C)C)CC1,-66.4%
8,O=C(NCC(O)CO)c1csc(Nc2cccc3ccccc23)n1 (stereo not shown),-2.43%
9,COc1ccc(C(=O)C2CCCN(C(=O)Cn3nc(C)cc3C)C2)cc1F (stereo not shown),-17.4%
10,CCC1CCCCN1CCCNC(=O)Cn1ncn2nc(-c3ccc(OC)cc3)cc2c1=O (stereo not shown),-42.1%
11,COc1cc(NC(=O)Cc2ccccc2)ccc1NC(=O)c1ccco1,18.5%
12,CC(C)(C#N)Nn1cnnc1,17.1%
13,Cc1ccc(S(=O)(=O)N2CCC(C(=O)OCc3c(C)noc3C)CC2)cc1C,-15.8%
14,N=c1c2c3c(sc2ncn1CCN1CCOCC1)CCCCC3,-42.9%
15,O=C(Cc1cccs1)Nc1ccccc1-c1nc2ccccc2[nH]1,19.7%
16,O=c1cc(-c2ccccc2)[nH]c2ccc(F)cc12,5.52%
17,CCOC(=O)C1CCCCN1Cc1ccc(C(F)(F)F)cc1 (stereo not shown),7.75%
18,CCOC(=O)c1c(CSc2cccs2)n(C)c2cc(Br)c(O)c(CN(C)C)c12.Cl,-68.3%
19,O=C(N/C(=C/c1ccco1)C(=O)N1CCCC1)c1cccs1,-0.326%
20,Cc1ccccc1NC(=O)Cc1nc(-c2ccc3ccccc3c2)cs1,6.09%
21,CN(CCOc1ccc(Cl)cc1)C(=O)C1CCN(C(=O)c2ccc(Cl)cc2)CC1,-75.4%
22,Cc1ccc(-c2n[nH]c(=O)c3ccccc23)cc1S(=O)(=O)NC(C)(C)C,13.6%
